Screening results as filed in PubChem BioAssay.
Most compounds without a hit are left out; they make up all but 6.7% or so of the library.
T cruzi growth-1: inhibitors of T. cruzi proliferation. T. cruzi beta-gal in NIH3T3, GalScreen luminescence, 90 h. inhibition, % at 8.34 µM. hit rate 5.9% among 77,000. AID 624255;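 active = mean inhibition above about 93%, with at least 55% of replicates each passing it, limit read from the data, passing the limit was not always enough; inconclusive = only one of those two conditions holds; inactive = neither condition holds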
C diff HTS: C. difficile growth inhibition; Clostridium difficile clinical isolate growth, OD600, 24 h; stronger effect = lower value; growth activity, negative = inhibition, % at 16 µg/mL (by protocol); hit rate 0.25% among 86,000;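 active = mean growth activity at or below -80% and every replicate also at or below -80%; inconclusive = mean at or below -80% but some replicate above -80%; inactive = mean growth activity above -80%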;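 note: 0% = DMSO wells and -100% = levofloxacin 16 µg/mL wells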
Pf Dd2 growth: blocks growth of Plasmodium falciparum Dd2 parasites; hit rate 2.3% among 94,000; activity change, % at 10 µM; P. falciparum Dd2 growth, SYBR Green, 72 h; stronger effect = lower value; AID 1159554; in the data active = activity change below about -80%; inconclusive = no clear call, values can overlap the other calls
T cruzi growth-2: inhibitors of T. cruzi proliferation | T. cruzi beta-gal in NIH3T3, GalScreen luminescence, 90 h | hit rate 72% among 5,600 | inhibition, % at 8.35 µM | AID 651739 | shares compounds with T cruzi growth-1;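 active = mean replicate inhibition above about 95% and at least 55% of replicates individually reaching it, limit read from the data; inconclusive = only one of the two criteria is met; inactive = neither criterion is met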
T cruzi growth-3: inhibitors of T. cruzi proliferation; shares compounds with T cruzi growth-1; T. cruzi beta-gal in NIH3T3, GalScreen luminescence, 90 h; inhibition, % at 2.09 µM; hit rate 21% among 5,600;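 active = mean inhibition above about 95%, with at least 55% of replicates also reaching it, limit read from the data; inconclusive = meets just one of the two conditions; inactive = meets neither condition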;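 note: plate controls were neutral control median for no effect and positive control median for full effect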
3T3 cytotox: cytotoxicity in mouse NIH/3T3 fibroblasts. shares compounds with T cruzi growth-1. NIH/3T3 viability, CellTiter-Glo ATP luminescence, 90 h. cytotoxicity (signal decrease), % at 8.35 µM. hit rate 14% among 5,600. AID 651742;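 active = mean signal decrease across replicates above about 35% based on untreated-well scatter, with enough replicates individually passing, limit read from the data; inconclusive = no rule stated though some were filed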;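 note: 0% = median of neutral control wells and 100% = median of positive control wells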
3T3 cytotox 2: NIH/3T3 (mouse) viability loss. shares compounds with T cruzi growth-1. NIH/3T3 viability, CellTiter-Glo ATP luminescence, 90 h. inhibition, % at 24.9 µM. hit rate 56% among 5,600. AID 651744;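 active = mean loss of cell viability signal at or above a set limit, and enough replicates individually reaching it; inconclusive = meets only the mean limit or only the replicate share; inactive = meets neither condition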;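 note: 0% = median of neutral control wells and 100% = median of positive control wells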
An asterisk follows results filed as active.

Screening CCCNC(=O)Nc1ccc2c(c1)OC[C@@H](C)N(C(=O)C1CCCC1)C[C@@H](C)[C@H](OC)CN(C)C2=O returned T cruzi growth-1 9.
Cc1ccccc1-c1ccc(C2[C@@H]3CN(Cc4cncnc4)C[C@H]2N3)cc1 (stereo partly specified) was read as C diff HTS -7 and Pf Dd2 growth -10.
`CN(C)CC(=O)N[C@@H]1C=C[C@H](CC(=O)NCCN2CCCCC2)O[C@@H]1CO` gave T cruzi growth-1 3 and Pf Dd2 growth 20.
`C[C@H]1CN([C@@H](C)CO)S(=O)(=O)c2ccc(-c3ccncc3)cc2O[C@H]1CN(C)Cc1cncnc1` gave T cruzi growth-1 104*, C diff HTS 0, Pf Dd2 growth -7, T cruzi growth-2 100*, T cruzi growth-3 77, 3T3 cytotox inconclusive and 3T3 cytotox 2 34*.
C[C@@H]1CN([C@@H](C)CO)C(=O)c2cccc(NC(=O)C3CCOCC3)c2O[C@@H]1CN(C)Cc1ccc2c(c1)OCO2 was read as T cruzi growth-1 11, C diff HTS 1 and Pf Dd2 growth 25.
For Cc1ccc(-c2ccc3c(c2)O[C@H](CN(C)Cc2cncnc2)[C@H](C)CN([C@H](C)CO)S3(=O)=O)cc1 the results were Pf Dd2 growth 17.
`O=C(Nc1ccccc1F)N1CCCCN2[C@@H](CO)[C@@H](c3ccc(C#Cc4cccnc4)cc3)[C@@H]2C1` gave T cruzi growth-1 107*, C diff HTS 10, Pf Dd2 growth -76, T cruzi growth-2 97*, T cruzi growth-3 94, 3T3 cytotox 16 and 3T3 cytotox 2 60*.
Screening COc1ccc(C#Cc2ccc([C@H]3[C@H](CO)N4CCCCN(C(=O)c5ccncc5)C[C@@H]34)cc2)cc1 returned T cruzi growth-1 116*, C diff HTS 39, Pf Dd2 growth -28, T cruzi growth-2 114*, T cruzi growth-3 70, 3T3 cytotox 28 and 3T3 cytotox 2 97*.
For COC(=O)[C@@H]1[C@@H](CO)[C@@H]2Cn3c(ccc(C4=CCCC4)c3=O)[C@@H]2N1C(=O)C1CCCC1 the results were T cruzi growth-1 58, C diff HTS -2 and Pf Dd2 growth 9.
For C[C@H]1CN([C@@H](C)CO)C(=O)c2cc(NC(=O)Nc3cccc4ccccc34)ccc2O[C@H]1CN(C)Cc1ccc(Cl)c(Cl)c1 the results were T cruzi growth-1 inconclusive, C diff HTS 0, Pf Dd2 growth -13, T cruzi growth-2 96*, T cruzi growth-3 74, 3T3 cytotox 7 and 3T3 cytotox 2 8.
`CN1c2ccc(Br)cc2[C@@H]2[C@@H](CCN2C(=O)C2CCCCC2)[C@@H]1CO` gave T cruzi growth-1 23, C diff HTS 61 and Pf Dd2 growth 7.
Screening COc1ccc(CN(C)C[C@H]2Oc3ccc(NS(=O)(=O)c4ccc(Cl)cc4)cc3CC(=O)N([C@@H](C)CO)C[C@@H]2C)cc1 returned T cruzi growth-1 107*, C diff HTS -29, Pf Dd2 growth -51, T cruzi growth-2 97*, T cruzi growth-3 79, 3T3 cytotox 5 and 3T3 cytotox 2 86*.
C[C@@H]1CN([C@H](C)CO)S(=O)(=O)c2ccc(C3=CCCCC3)cc2O[C@H]1CN(C)S(=O)(=O)c1ccc(F)cc1 was read as T cruzi growth-1 122*, C diff HTS 15, Pf Dd2 growth -57, T cruzi growth-2 103*, T cruzi growth-3 82, 3T3 cytotox 42* and 3T3 cytotox 2 88*.
Screening N#C[C@H]1[C@@H](c2ccc(C3=CCCCC3)cc2)[C@@H](CO)N1C(=O)Nc1ccccc1F returned T cruzi growth-1 69, C diff HTS -8 and Pf Dd2 growth -17.
For O=C(Nc1ccc2c(c1)OCO2)N[C@H]1CC[C@H](CCNC(=O)C2CCOCC2)O[C@@H]1CO the results were C diff HTS 2.
Screening C[C@H](CO)N1C[C@H](C)[C@H](CN(C)CC2CCCCC2)Oc2ccc(NC(=O)Nc3ccc(C(F)(F)F)cc3)cc2C1=O returned T cruzi growth-1 81, C diff HTS 23 and Pf Dd2 growth -69.
For CN(C)C(=O)c1ccc(-c2ccc([C@@H]3[C@H](CO)N4CCCCN(C(=O)C5CC5)C[C@@H]34)cc2)cc1 the results were T cruzi growth-1 67, C diff HTS 3 and Pf Dd2 growth -12.
For Cc1noc(C)c1NC(=O)Nc1ccc2c(c1)C(=O)N([C@@H](C)CO)C[C@@H](C)[C@H](CN(C)C(=O)CCCN(C)C)OCCCC[C@H](C)O2 the results were T cruzi growth-1 28, C diff HTS -7 and Pf Dd2 growth 62.
For C[C@H]1CCCCO[C@@H](CN(C)C(=O)Nc2cccc3ccccc23)[C@@H](C)CN([C@@H](C)CO)C(=O)c2cc(NS(=O)(=O)c3ccc(F)cc3)ccc2O1 the results were T cruzi growth-1 109*, C diff HTS -6, Pf Dd2 growth -78, T cruzi growth-2 107*, T cruzi growth-3 70, 3T3 cytotox -16 and 3T3 cytotox 2 0.
Screening C[C@H]1CN([C@@H](C)CO)S(=O)(=O)c2ccc(C#CCN(C)C)cc2O[C@@H]1CN(C)C(=O)C1CCCCC1 returned C diff HTS -2 and Pf Dd2 growth -34.
`COc1ccc(-c2ccc3c(c2)[C@@H]2[C@@H](CCN2C(=O)Cc2ccccn2)[C@@H](CO)N3C)cc1` gave T cruzi growth-1 inconclusive, C diff HTS -9, Pf Dd2 growth -56, T cruzi growth-2 107*, T cruzi growth-3 84, 3T3 cytotox -30 and 3T3 cytotox 2 -12.
For C[C@H](CO)N1C[C@H](C)[C@H](CN(C)Cc2ccc3c(c2)OCO3)Oc2ccc(NC(=O)NC3CCCCC3)cc2C1=O the results were T cruzi growth-1 100*, C diff HTS 4, Pf Dd2 growth 18, T cruzi growth-2 inconclusive, T cruzi growth-3 97*, 3T3 cytotox 28 and 3T3 cytotox 2 51*.
Screening C[C@H](CO)N1C[C@H](C)[C@@H](CN(C)C(=O)Nc2ccccc2F)Oc2ncc(/C=C/c3ccccc3)cc2C1=O returned T cruzi growth-1 118*, C diff HTS -14, Pf Dd2 growth -80, T cruzi growth-2 112*, T cruzi growth-3 55, 3T3 cytotox 16 and 3T3 cytotox 2 17.
Screening CN(C)C(=O)C[C@@H]1CC[C@H]2[C@@H](COC[C@@H](O)CN2CC2CCCCC2)O1 returned T cruzi growth-1 -19, C diff HTS -1 and Pf Dd2 growth 18.
`C[C@@H]1CN([C@H](C)CO)C(=O)c2cc(NC(=O)Nc3ccc(F)cc3)ccc2O[C@@H](C)CCCCO[C@@H]1CN(C)C(=O)Cc1ccccc1` gave T cruzi growth-1 87, C diff HTS 3 and Pf Dd2 growth inconclusive.
